Screens (PubChem)
ALR H2O2 inh – human ALR oxidase inhibition via reduced H2O2; P55789; purified ALR, DTT oxidation, H2O2 HRP-luminol luminescence; inhibition, % (concentration not given with the values); actives 3.8% (n = 290,000);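 active = mean replicate inhibition above about 79%, with every replicate also reaching it, limit read from the data; inconclusive = only one of the two criteria met; inactive = mean below limit and not every replicate reaching it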
Target sequence (P55789 whole entry, looked up): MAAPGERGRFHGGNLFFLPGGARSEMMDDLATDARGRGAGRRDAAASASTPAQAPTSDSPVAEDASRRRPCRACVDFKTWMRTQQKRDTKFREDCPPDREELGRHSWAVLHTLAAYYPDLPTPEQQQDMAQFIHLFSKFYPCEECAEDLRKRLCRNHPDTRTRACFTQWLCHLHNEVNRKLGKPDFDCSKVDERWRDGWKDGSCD
VLA-4 inh – inhibition in a human VLA-4 binding assay; VLA-4 expressing cells, ligand binding flow cytometry; P13612; actives 0.2% (n = 330,000); AID 2557; inhibition, % (about 7 µM as worked out from the volumes in the protocol); in the data active = inhibition above about 50%
Efflux pump inh – inhibitors of Candida antifungal efflux pumps expressed in yeast | AID 485275 | S. cerevisiae Candida pump triplex, Nile Red efflux | inhibition, % at 10 µM | actives 0.44% (n = 330,000);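 active = plate passing quality check with inhibition over a set limit, or well fluorescence over plate mean plus 4 SD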;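 note: Nile Red retained in pooled yeast measured as flow cytometry median fluorescence; 0% = buffer negative control and 100% = Enniatin B positive control; higher means more Nile Red kept so more efflux inhibition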
Bfl-1 A1 inh – inhibitors of the anti-apoptotic protein A1, read as caspase activation | MEF A1-2A-BIM cells, Caspase-Glo 3/7 luminescence, 3 h; percent of clofoctol response, vehicle zero | caspase activation, % (test concentration not listed) | actives 0.066% (n = 330,000);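 active = over half of replicate activation scores above 10%, or exactly half above 10 with the replicate mean above 10; inconclusive = replicate mean below 10 yet half the replicates above 10; inactive = over half of replicates below 10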
AHR activator – human AHR activation. AID 2796. AHR-responsive luciferase reporter cells, luminescence. actives 2.5% (n = 320,000). activation, % at 5 µM; in the data active = activation above about 47%;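 note: 0% = vehicle wells and 100% = reference agonist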
Mot1-301 SUMO – SUMOylation pathway inhibition by Mot1-301 growth rescue; S. cerevisiae Mot1-301 growth rescue, ATP luminescence, 38.5C; percent above DMSO median, 100 means doubled; growth rescue, % at 18.8 µM; actives 1% (n = 320,000);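 active = every valid replicate shows activation above 250% relative to neutral control wells; inactive = the rest, any valid replicate at or below 250%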;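 note: OY570 slx delta 5 strain wells were the positive control but not used for scaling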
Yeast Mot1 SUMO – SUMO pathway inhibitors in yeast Mot1-301 growth; S. cerevisiae Mot1-301 galactose growth, ATP luminescence, 24 h; -100 = growth of slx-deleted rescue strain; shares compounds with Mot1-301 SUMO; growth activity, percent, % at 42 µM; 2,300 tested, under 10 active;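 active = Signal drops as the depositor expects, and the fitted half-maximal dose is no more than ten times the top valid tested dose; inconclusive = Poor fit, or a flat curve whose signal drops by 30% to 70%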;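 note: more negative values mean stronger growth rescue toward the control strain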
AHR act cf – confirmation of human aryl hydrocarbon receptor activators; activation, % at 9 µM; human cells, AHR-responsive luciferase reporter, luminescence; AID 2845; actives 87% (n = 2,300); shares compounds with AHR activator; in the data active = activation above about 49%;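 note: HepG2 hepatoma cells carrying a DRE-driven firefly luciferase reporter; 0% = vehicle wells and 100% = reference agonist wells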
PXR counter – PXR activation, counter-screen for AHR activators; shares compounds with AHR activator; AID 434939; actives 88% (n = 2,300); cell-based PXR reporter, luciferase luminescence; activation, % at 11.6 µM; in the data active = activation above about 11%;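 note: human hepatoma DPX-2 cells expressing full-length human PXR; 0% = DMSO and 100% = reference agonist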
Target sequence (O75469 whole entry, looked up): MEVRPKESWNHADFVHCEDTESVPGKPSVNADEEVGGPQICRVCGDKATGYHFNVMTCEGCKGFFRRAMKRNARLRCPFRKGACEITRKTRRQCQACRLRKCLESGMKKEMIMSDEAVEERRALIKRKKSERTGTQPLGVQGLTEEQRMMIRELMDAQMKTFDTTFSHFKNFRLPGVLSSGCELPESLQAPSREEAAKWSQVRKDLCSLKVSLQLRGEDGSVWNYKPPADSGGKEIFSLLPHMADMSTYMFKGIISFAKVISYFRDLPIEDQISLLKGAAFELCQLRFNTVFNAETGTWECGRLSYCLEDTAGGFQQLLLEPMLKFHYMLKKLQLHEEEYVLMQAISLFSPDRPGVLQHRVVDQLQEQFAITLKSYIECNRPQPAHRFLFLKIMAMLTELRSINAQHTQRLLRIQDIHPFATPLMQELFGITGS
Yeast cmpd fluor – counter-screen for efflux pump inhibitors: compound fluorescence; shares compounds with Efflux pump inh; actives 4% (n = 1,700); fluorescence ratio to DMSO, % at 10 µM; AID 588517; S. cerevisiae AD/pABC3, flow cytometry;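 active = fluorescence ratio to DMSO above its plate's cutoff, the plate mean ratio plus 5 SD, cut at about 210% in these data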;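 note: unstained yeast with no Nile Red so the signal is compound autofluorescence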
Mdr1 pump inh – inhibitors of Candida albicans Mdr1 efflux pump | shares compounds with Efflux pump inh | S. cerevisiae AD/CaMDR1, Nile Red efflux, flow cytometry | inhibition, % at 10 µM | actives 1% (n = 1,700); in the data active = inhibition above about 26%;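 note: 0% = DMSO vehicle and 100% = reference inhibitor; higher means more Nile Red retained so more efflux inhibition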
CaCdr2 efflux inh – blocks the Candida albicans Cdr2 efflux pump in yeast. actives 4% (n = 1,700). AID 588520. S. cerevisiae AD/CaCDR2, Nile Red retention, flow cytometry. shares compounds with Efflux pump inh. Nile Red retention ratio vs DMSO, % at 10 µM; in the data active = Nile Red retention ratio vs DMSO above about 190%;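 note: higher ratio means more blocking of Cdr2 efflux of the dye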
CaCdr1 efflux inh – blocks the Candida albicans Cdr1 efflux pump in yeast | shares compounds with Efflux pump inh | inhibition, % at 10 µM | actives 1% (n = 1,700) | AID 588522 | S. cerevisiae AD/CaCDR1, Nile Red efflux, flow cytometry;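 active = inhibition above the screen-wide mean plus twice its standard deviation, cut at about 32% in these data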
* marks the source's active call; other numbers are inactive results; ? = inconclusive; . = not tested or not shown; + = active, no number. An excerpt weighted towards active compounds, which were near 7.2% of everything screened.

SMILES	ALR H2O2 inh	VLA-4 inh	Efflux pump inh	Bfl-1 A1 inh	AHR activator	Mot1-301 SUMO	Yeast Mot1 SUMO	others
Cc1cs/c(=N/C(=S)Nc2ccccc2)n1C	-6	7	0	-5	20	8	.
Cc1ccc(NC(=O)C[n+]2cc(-c3ccccc3)n3c2CCC3)c(C)c1	8	2	0	0	-1	-2	.	Yeast cmpd fluor=89;Mdr1 pump inh=0;CaCdr2 efflux inh=87;CaCdr1 efflux inh=0
CCOC(=O)c1ccccc1NC(=O)C1CC(=O)N(C2CCCCC2)C1 (centres undefined)	.	-4	6.2*	0	3	385*	-1	Yeast cmpd fluor=108;Mdr1 pump inh=0;CaCdr2 efflux inh=94;CaCdr1 efflux inh=0
Cc1cc(C)cc(-n2ncc3c2CCCC3NC(=O)c2cc(C)[nH]n2)c1 (centres undefined)	8	-2	0	-1	-1	641*	0	Yeast cmpd fluor=106;Mdr1 pump inh=0;CaCdr2 efflux inh=98;CaCdr1 efflux inh=0
O=C(Cc1ccccc1)Nc1nc(-c2cccc([N+](=O)[O-])c2)cs1	-4	6	0	-1	-9	6	.
CC1CCc2c(sc(NC(=O)c3cccn3C)c2C(N)=O)C1 (centres undefined)	0	0	0	-3	31	9	.
C[C@@]12C(=O)Nc3ccc(F)cc3C(=O)N1[C@H]1c3cc(Cl)ccc3OC[C@@H]1[C@@H]2c1ccccc1	-3	0	0	0	1	409*	-1	Yeast cmpd fluor=128;Mdr1 pump inh=0;CaCdr2 efflux inh=127;CaCdr1 efflux inh=0
O=c1c2[nH]c3ccccc3c2ncn1Cc1ccncc1	-20	25	0	1	31	-9	.
Cc1ccccc1-c1nc2ccc(Cl)cc2c(=O)n1O	-1	27	0	0	3	613*	-1
CCn1c(=O)c(C(=O)Nc2ncccc2C)c(O)c2ccccc21	7	3	0	-1	111*	207	.	AHR act cf=96*;PXR counter=26*
O=C1CCC(/C=C/c2ccccc2)=NN1Cc1ccc(Cl)c(Cl)c1	-2	20	0	-1	1	659*	0
c1ccc(-c2cc3cc4c(cc3cn2)OCO4)cc1	-2	-11	0	-13	123*	528*	0	AHR act cf=67*;PXR counter=90*
CCCCC1C(C#N)=C(C)NC2=C1C(=O)CC(C)(C)C2 (centres undefined)	-2	6	0	0	4	8	.
CCn1ncc(Br)c1C(=O)Nc1ccc(OC(F)(F)F)cc1	1	14	0	1	96*	451*	-1	AHR act cf=91*;PXR counter=20*
COc1ccccc1NC(=O)c1ccc(-n2ccnc2)c([N+](=O)[O-])c1	.	9	0	1	95*	513*	0	AHR act cf=104*;PXR counter=20*
Cc1c(C(=O)NC(=S)NCC(C)C)oc2ccccc12	-2	-6	0	-4	6	-5	.
O=C(Nc1nc2ccccc2[nH]1)c1ccc(OC(F)F)cc1	-14	-9	0	-8	-3	-11	.
CCCC(=O)Nc1ccc2c(c1)nc1n2CCN(C2CCCCC2)C1	-117	-2	0	0	9	-4	.
Cc1ccc(/C=c2\sc3nc(-c4ccccc4Br)nn3c2=O)o1	56	-82	0	1	3	-10	.	Yeast cmpd fluor=99;Mdr1 pump inh=0;CaCdr2 efflux inh=109;CaCdr1 efflux inh=0
O=C1CCCC(=O)N1c1ccc(NCCOCCO)c([N+](=O)[O-])c1	4	0	0	0	-1	-1	.
COc1ccc(CC(=O)O/N=C(\N)c2ccc(C)cc2)cc1	-4	-8	0	-2	25	-14	.	Yeast cmpd fluor=114;Mdr1 pump inh=0;CaCdr2 efflux inh=117;CaCdr1 efflux inh=0
O=C(COc1ccccc1Cl)c1ccc[nH]1	-21	5	0.7*	-3	-2	788*	1	Yeast cmpd fluor=96;Mdr1 pump inh=0;CaCdr2 efflux inh=109;CaCdr1 efflux inh=0
c1ccc2c(c1)[nH]c1c(N3CCN(C4CCCCC4)CC3)ncnc12	-5	2	0	0	80*	739*	-1	AHR act cf=68*;PXR counter=14*
Cc1ccc(C)c(OCc2cc(C(=O)N3CCNC(=O)C3)no2)c1	-3	-1	0	0	8	-19	.	Yeast cmpd fluor=103;Mdr1 pump inh=-1;CaCdr2 efflux inh=90;CaCdr1 efflux inh=0
NNC(=O)c1[nH]c2ccccc2c1-c1ccccc1	-1	4	0	0	94*	653*	-1	AHR act cf=17;PXR counter=10
SMILES	ALR H2O2 inh	VLA-4 inh	Efflux pump inh	Bfl-1 A1 inh	AHR activator	Mot1-301 SUMO	Yeast Mot1 SUMO	others
COc1cc(NC(=O)c2cc(Cl)ccc2Cl)ccc1-c1cc2ccccc2oc1=O	0	3	0	0	-3	406*	0
Nc1nc2ccccc2n1/N=C/c1ccc(Br)cc1	-2	12	0	-5	88*	47	.	AHR act cf=102*;PXR counter=19*
COc1ccc(NS(=O)(=O)c2cc(N)ccc2N2CCCC2)cc1	32	2	0	0	2	8	.
COc1ccc(CNc2ncnc3c2[nH]c2ccccc23)cc1	-5	-7	0	0	20	11	.
COc1ccc2c(c1)OC[C@H]1[C@H]2N2C(=O)c3cc(OC)c(OC)cc3NC(=O)[C@@]2(C)[C@H]1c1ccccc1	-7	2	48*	-1	-5	485*	-1	Yeast cmpd fluor=539*;Mdr1 pump inh=79*;CaCdr2 efflux inh=112;CaCdr1 efflux inh=34*
OC(COc1ccccc1)Cn1c2ccccc2c2ccccc21 (centres undefined)	1	7	0	1	39	374*	-1
CCCOc1ccc(C(C)=O)cc1CSCCC#N	-24	-13	0	0	37	1	.
COc1ccccc1C(=O)N(NC(=O)Oc1ccccc1)C(C)(C)C	-3	9	5.8*	1	0	549*	0	Yeast cmpd fluor=99;Mdr1 pump inh=0;CaCdr2 efflux inh=112;CaCdr1 efflux inh=0
Cc1cc(C2CC(=O)Nc3ccccc3S2)c(C)s1 (centres undefined)	-7	2	0	0	15	14	.	Yeast cmpd fluor=97;Mdr1 pump inh=0;CaCdr2 efflux inh=106;CaCdr1 efflux inh=0
